We go through 115 compounds from ChEMBL document CHEMBL3988442, “University of Dundee, Small-Polar-MMV Screening Library” (2021).

Out of some 48,000 compounds screened, about 13,000 (27%) showed an effect of 50% or more. The list shows a part of the results.

This experiment concerns Wolbachia pipientis. Briefly: Anti-Wolbachia Cell-Based Screen. It is filed as functional. On the set-up: scale not given: in the data most compounds retested in dose-response had high values. The note with it: 5 µM.
As for `CN1CCN(C(=O)c2n[nH]c3c2CN(Cc2nccs2)CC3)CC1`, the “Percent Effect” value is -8.434%. The value for `Cc1cc(C2CCCN2Cc2cc(-c3ccco3)on2)on1` (stereo not given) was -89.63%; that for `CCNc1cc2c(nn1)CCN(C(=O)c1ccc(NC3CC3)nc1)C2` was 18.68%; that for `O=C(O)C(F)(F)F.O=S(=O)(NCC1OCCc2cn(CC3CCOCC3)nc21)C1CC1` (stereo not given) was -11.9%. The value for `CC1c2ncc(Cn3cccn3)n2CCN1Cc1ccccn1.O=C(O)C(F)(F)F.O=C(O)C(F)(F)F` (stereo not given) was 102.5%.

In the case of `COCC(O)CNC(=O)c1coc(COc2cccc(F)c2)n1` (stereo not given), the “Percent Effect” value is on record as 3.844%. Regarding `CCn1ccnc1CNCC1CCCN1c1cccnn1` (stereo not given), the “Percent Effect” value is reported as -7.119%. For `CC(NCc1cn(CCC(N)=O)c2ccccc12)c1nncn1C` (stereo not given), the “Percent Effect” value is reported as -5.557%. The value for `CC(NC(=O)N1CCN(c2ccc(Cl)cc2)CC1)C(=O)N1CCSCC1` (stereo not given) was -1.833%; that for `CCN(C(=O)CN1CCCC1c1ccc(OC)cc1)c1ccccc1` (stereo not given) was 3.138%; that for `O=C(c1cc[nH]n1)N1CCCC1c1cncc(CN2CCOCC2)n1` (stereo not given) was 91.81%. The value for `CCN(CC)C1(Cc2cc(CC(C)C)on2)COC1` was -8.16%; that for `O=C(O)C(F)(F)F.O=C1NCC[C@]12CN(Cc1nccs1)C[C@H]2c1ccccc1` was -4.824%; that for `Cc1nn(C)c(Cl)c1C1CCCN1C(=O)c1nccnc1N` (stereo not given) was -5.243%. The value for `Cc1nccc(C2CN(S(=O)(=O)N(C)C)C2)n1` was 92.05%; that for `O=C(c1ncc[nH]1)N1CCC(n2cc(-c3ccccn3)nn2)CC1` was -4.702%. In the case of `CNC(=O)C(c1cccc(Cl)c1)C(C)C` (stereo not given), the “Percent Effect” value amounted to -9.115%.

On to `CNC(=O)NCC1CCC2(CCN(C(=O)c3ccccc3)CC2)CO1` (stereo not given), for which the “Percent Effect” value worked out at 108.3%. The result for `CC1N(CC2CC2)C(=O)COC12CCN(C(=O)c1cnccn1)CC2` (stereo not given) reads -1.759%; that for `Cc1nc(N(C)C/C=C/c2ccccc2)c2cnn(C)c2n1`, 1.614%; that for `CN(Cc1nccn1C)S(=O)(=O)Cc1cccc(C#N)c1`, 6.063%. The value for `Cc1ccc(CN(C)C(=O)CN2CCOC(Cn3cncn3)C2)o1` (stereo not given) was -4.818%. The value for `Cc1ccc(C)c(S(=O)(=O)N2CCN(C)C3(CCC(=O)N(C)CC3)C2)c1` (stereo not given) was -7.559%; that for `CCO[C@H]1CO[C@@]2(CCCN(Cc3scnc3C)C2)C1.O=C(O)C(F)(F)F` was 114.2%.

With `CC(OCc1ccccc1)C(=O)NC1CCN(CC(N)=O)CC1` (stereo not given), the “Percent Effect” value is reported as -2.8%. The result for `Cc1nc(CN2CCCC(CCNS(C)(=O)=O)C2)c[nH]1` (stereo not given) reads -5.765%. The value for `CCN(Cc1ccncc1)c1cc(C2CCNCC2)nc(C)n1` was 95.16%. `CCN1CCCC(O)(CNCc2ccncc2)C1` (stereo not given): the “Percent Effect” value is 6.912%. The value for `O=C(CCC1CCCO1)NCCN1CCCCC1` (stereo not given) was -10.6%. Consider `Cc1ccc(N2CC[C@H]3C[C@H](C(=O)NCc4ccco4)O[C@@H]3C2)cc1.O=C(O)C(F)(F)F`, for which the “Percent Effect” value came to 96.02%. The value for `CC(C)c1noc(CN(C)C(=O)C2COc3ccccc3C2)n1` (stereo not given) was -21.45%; that for `COCc1ccccc1C(=O)NS(=O)(=O)c1ccc2c(c1)CCC(=O)N2` was -32.38%; that for `Cc1cc(C)n(-c2nc(C(=O)NCCS(=O)(=O)N3CCCCC3)cs2)n1` was 95.89%. The result for `O=C(NC1(c2cccc(F)c2)CCOCC1)c1ccoc1` reads -9.671%; that for `Cc1noc([C@H]2C[C@H]3OCC[C@H]3N(C3CCC3)C2)n1.O=C(O)C(F)(F)F`, 110.4%. The result for `COCC(=O)N1CCN(CC2CC2)c2ncccc2C1` reads 17.09%; that for `COC[C@@]12CCO[C@@H]1CCN(C(=O)C1CC(F)(F)C1)C2`, -30.77%; that for `Cc1oncc1C(=O)N1CCC2(C1)CN(c1cccnc1)C(=O)CN2C` (stereo not given), -7.65%. In the case of `COc1ccnc(NC(=O)c2cscc2C)c1`, the “Percent Effect” value is reported as -3.049%. The value for `Cc1cc(C)n(C2CCCN(C(=O)CCCNc3ncccn3)C2)n1` (stereo not given) was 16.33%. The value for `CCNC(=O)[C@@H]1CCCN1C1(C(=O)NC)CCCCC1.Cl` was 1.197%; that for `CNS(=O)(=O)c1cccc(CNC(=O)c2cnn(C)c2C)c1` was -2.681%. Take `CCN1CCN(c2nc(O)cc(Cc3ccccc3F)n2)CC1`: the “Percent Effect” value came to 169.1%. The result for `NC(=O)C1CCN(CCc2ccc(NCc3ccoc3)cc2)CC1` reads -9.363%; that for `Cn1ccnc1COc1ccc(NC(=O)C2CCCO2)cc1` (stereo not given), -13.75%; that for `Cc1n[nH]c(C)c1NC(=O)CN(CC(O)c1ccc(F)cc1)C1CC1` (stereo not given), -1.217%. The result for `CN1CCN(C(=O)Cc2ccccn2)Cc2cccnc21` reads -6.313%; that for `NC(=O)c1csc(N2CCCC(c3n[nH]c(=O)n3-c3ccccc3)C2)n1` (stereo not given), -8.892%; that for `COCC1Cn2nnc(-c3cnn(C)c3)c2CN1Cc1ccoc1.O=C(O)C(F)(F)F` (stereo not given), 100.4%. The value for `CC(=O)c1cccc(OCCCC(=O)N(C)Cc2cnn(C)c2)c1` was -7.913%; that for `CC(=O)N1CCC2(CC1)c1ncc(-c3ccc(F)cc3)n1CCN2C` was 95.01%. On to `CCCS(=O)(=O)c1ccc(N2CCN(c3ccccn3)CC2)nn1`, for which the “Percent Effect” value is listed as 2.245%. The result for `Cc1[nH]nc(CCC(=O)N2CCCC(OCc3cccnc3)C2)c1C` (stereo not given) reads 1.428%; that for `Cc1ocnc1C(=O)N1CCN(Cc2ccccc2)[C@@H]2CS(=O)(=O)C[C@@H]21`, -1.53%. For the compound `Cc1cc(-c2noc(C3CCS(=O)(=O)C3)n2)ccc1F` (stereo not given), the “Percent Effect” value was -6.108%. The value for `Cc1cc(C)nc(N2CC=C[C@@H]2C(=O)NCc2ccc3c(c2)OCO3)n1.Cl` was 87.31%. The value for `Cc1noc(CNc2ccc(OC(F)F)cc2OC(F)F)n1` was -10.63%; that for `Cc1ccc(-c2ncc(C(=O)NCCS(N)(=O)=O)s2)c(C)c1` was -6.964%; that for `CC(C)c1cc(C(=O)NC2CCN(CC(N)=O)CC2)nn1C(C)(C)C` was 128%. The result for `O=C(O)C(c1ccc(Cl)c(F)c1)N1CCN(Cc2ccccn2)CC1` (stereo not given) reads 0.4357%. On to `COC(=O)C(NC(=O)C1CC1)c1cc(F)ccc1F` (stereo not given), for which the “Percent Effect” value was determined as 87.91%. The result for `COc1ccc(NCc2ccccc2N2CCN(C(C)=O)CC2)cn1` reads 3.995%; that for `CS(=O)(=O)N1CCC2(CC1)CC(CC(=O)N1CCCC1)c1ccccc12` (stereo not given), 5.675%. The result for `COCc1ncc(CN2C[C@@H](C(=O)O)[C@H](C(C)C)C2)cn1` reads 0.5192%; that for `Cc1ccccc1-n1ncc(C(=O)N2CCCC2c2cnn(C)c2)c1C` (stereo not given), -2.042%; that for `CS(=O)(=O)NCc1cncc2c1CCN(C(=O)c1ccccn1)C2`, 100.5%. In the case of `CC(CN(C)Cc1cccc(-n2cccn2)c1)C(F)(F)F` (stereo not given), the “Percent Effect” value is reported as 100.7%. The result for `COCc1cc(N(C)Cc2cnccn2)nc(C(C)(C)C)n1` reads 4.515%; that for `Cc1nn(C)c(Cl)c1C1CCCN1C(=O)c1ccc(C(N)=O)cn1` (stereo not given), 118.3%. The result for `c1cnnc(N2CCCC2CNCCc2cccs2)c1` (stereo not given) reads 5.045%; that for `Cc1cc(C)n(C2CN(C(=O)CN3C(=O)CSc4ccccc43)C2)n1`, 2.557%.

`COc1ccsc1C(=O)N1CCCN(Cc2cscn2)CC1`: the “Percent Effect” value turned out to be 127%. In the case of `CCN(C)c1ncnc2c1CCN(C(=O)c1ccsc1)CC2.O=C(O)C(F)(F)F`, the “Percent Effect” value is given as -2.544%. The value for `Cn1cnc(S(=O)(=O)NCC(C)(O)c2ccc3c(c2)OCO3)c1` (stereo not given) was -0.9964%; that for `O=C(c1cnc2ccccn12)N1CCCC(c2ccn[nH]2)C1` (stereo not given) was 107.7%; that for `CC(C)CCC(=O)NC(C#N)CC(C)C` (stereo not given) was 5.343%. The value for `Cc1ccc(CNC(=O)C2c3c(ncn3C(C)C)CCN2S(C)(=O)=O)o1` (stereo not given) was -24.24%; that for `CCCSCC(=O)N1CCCC(CO)(CCC)C1` (stereo not given) was 120.7%; that for `Cc1ccc(N2CCCC(N(C)c3ncnc4c3CCC4)C2)nn1` (stereo not given) was 40.92%.

Take `CN1CCCN(C(=O)NCc2csc(Br)c2)CC1`: the “Percent Effect” value is listed as -2.09%. The value for `Cc1nccc(NCc2cncc3c2CCN(CC2CC2)C3)n1.Cl.Cl` was 94.72%; that for `Cc1nn(C)c(C)c1C1CCCN1CC(=O)NC(C1CC1)C1CC1` (stereo not given) was 8.112%; that for `COCCNC(=O)NC1(c2ccccc2F)CC1` was 110%. On to `COc1ccnc(N2CCN(C(=O)c3csnn3)CC2)n1`, for which the “Percent Effect” value is recorded as -4.272%. The result for `CO[C@H]1CN(Cc2cc(F)ccc2F)CC[C@@]12CCCO2` reads 118.4%; that for `COc1ccccc1C(NC(=O)C1CCCC1)c1noc(C)n1` (stereo not given), -4.234%; that for `COc1ccc(CN2CCN(Cc3nccn3C)C(C)C2)cc1F` (stereo not given), 3.11%. The value for `O=C(CCS(=O)(=O)c1ccccc1)NC1CCOC2(CCOCC2)C1` (stereo not given) was 92.28%; that for `Cc1nn(-c2ccccc2Cl)c(C)c1CCC(=O)O` was 123.4%; that for `COc1c(F)cc(NC(=O)NCc2nncn2C2CC2)cc1F` was -0.8393%. The value for `O=C(C1=CCCC1)N1C[C@@H]2COC[C@]2(COCc2ccncc2)C1` was 94.55%; that for `COCCc1noc(CN2CCCc3cccc(OC)c32)n1` was 0.4274%; that for `O=S(=O)(Cc1ccccc1F)NCCCN1CCCCC1` was -1.108%.

As to `COC(=O)N1CCN(Cc2ccccc2Cl)CC1`, the “Percent Effect” value is listed as 0.9968%. The value for `O=C(O)CCc1cn(C2CCN(c3ncccc3Cl)CC2)nn1` was -1.723%. The result for `CCCc1nnc(N(C)CC2CCN(CC(C)C)C2)o1` (stereo not given) reads 22.96%. The value for `CN(C)S(=O)(=O)N1CCCC1c1cccc(-n2ccnc2)n1` (stereo not given) was 119.1%; that for `Fc1cccc(N2C[C@H]3CCN(c4cccnc4)C[C@H]3C2)c1.O=C(O)C(F)(F)F` was 6.711%.

Consider `O=C(c1ccncc1F)N1CCc2ncnc(N3CCOCC3)c2CC1`, for which the “Percent Effect” value is 22.92%. The value for `CC(O)CC(C)(C)CNC(=O)NCc1cccc(-n2cncn2)c1` (stereo not given) was -1.907%. The result for `CC(C)N1CCN(C)CC1c1nnc2ccc(C(=O)N3CCCC3)cn12` (stereo not given) reads -1.369%; that for `O=C(NC1CCCCC1)N1CCC(N2Cc3ncccc3C2=O)CC1`, 2.597%; that for `CCOC(=O)Cn1c(=O)c(OCC)nc2cnccc21`, 100.3%. The value for `Cc1[nH]c(=O)[nH]c(=O)c1CC(=O)N1CCC(Oc2ccc(F)cc2)CC1` was -20.3%; that for `Cc1csc(CNC(=O)NCc2ccc3c(c2)OCCO3)n1` was -13.77%. As to `Cc1cc(C(=O)N2CC[C@H]3[C@H](C[C@@H](CN4CCCC4)N3C)C2)c(C)o1.O=C(O)C(F)(F)F.O=C(O)C(F)(F)F`, the “Percent Effect” value was determined as 132.6%. The result for `Cn1cccc(NC(=O)NCc2cccc(CO)c2)c1=O` reads -1.059%; that for `CCN1CCN(c2nc(C(C)C)nc3c(C)nn(CC)c23)CC1`, -2.933%. The result for `COC(=O)C(C)NC(=O)CSCc1nc(O)c2cc(C(C)C)sc2n1` (stereo not given) reads 3.354%; that for `Cc1cc(F)ccc1OC1(C(=O)O)CCN(Cc2cccnc2N)CC1`, -8.297%; that for `Cc1nnc(SCCCNC(=O)c2ccc3c(c2)OCO3)s1`, -1.096%. As for `COCCN1CCO[C@@H]2CN(Cc3sccc3C)C[C@@H]2C1.O=C(O)C(F)(F)F.O=C(O)C(F)(F)F`, the “Percent Effect” value was -3.44%. With `COc1ccc(-c2nc3c([nH]2)CCNC3)c(OC)c1OC`, the “Percent Effect” value is recorded as -10.21%.

As to `CN(c1cccc(C#N)c1)S(=O)(=O)c1cc(C(=O)O)ccc1Cl`, the “Percent Effect” value was -8.921%. The value for `Cc1noc(C(C)C)c1C(=O)NCc1ccc2c(c1)OCCO2` was 83.78%.
